Test results published in PubChem BioAssay (Tox21).
Records with an inconclusive call do not appear. Calls of active or inactive are those of the source. The call rests on the fitted dose curve; in most records, active means well fitted curve in the direction sought with a large enough effect in the repeat runs; inconclusive means weak or mixed curves; inactive means no such curve, though single readings can be large; an effect the other way counts as inactive or inconclusive.

System: not listed separately
Assay: qHTS assay to identify small molecule antagonists of the estrogen receptor alpha (ER-alpha) signaling pathway using the BG1 cell line - cell viability counter screen (AID 743081);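 further: compound given together with 17beta-estradiol as the ER stimulus; nearly all actives have a fitted effect of over 45% in size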
Details: BG1Luc4E2 viability, CellTiter-Fluor, 22 h; series mostly up to 70.3 µM; activity change, negative = cytotoxicity: at the top concentration
On the % scale 0 is the no-effect control and ±100 the full control effect.

Q: For CO/N=C(\C(=O)N[C@@H]1C(=O)N2C(C(=O)O)=C(CSC(=O)c3ccco3)CS[C@H]12)c1csc(N)n1, which “activity change, negative = cytotoxicity” value is on record?
A: 2.53% (inactive)

Q: Which “activity change, negative = cytotoxicity” value does the source give for Cc1onc(-c2ccccc2)c1C(=O)N[C@@H]1C(=O)N2[C@@H]1SC(C)(C)[C@@H]2C(=O)O here?
A: -11.9% (inactive)

Q: For CCCc1ccc(C(=O)O)cc1, which “activity change, negative = cytotoxicity” value is on record?
A: -21.1% (inactive)

Q: For N[C@H](CC(=O)O)C(=O)O, which “activity change, negative = cytotoxicity” value is on record?
A: 16.6% (inactive)

Molecular target: Aromatase (Homo sapiens) (UniProt P11511)
Assay: qHTS assay to identify aromatase inhibitors (AID 743083); further: nearly all actives have a fitted effect of over 55% in size; further: potency means the concentration at half of the fitted maximal effect
Details: MCF-7 aro ERE, testosterone-driven ERE luciferase, 24 h; series mostly up to 70.3 µM; activity, negative = inhibition: at the top concentration

Chain of Aromatase (Homo sapiens) (P11511 whole entry, looked up): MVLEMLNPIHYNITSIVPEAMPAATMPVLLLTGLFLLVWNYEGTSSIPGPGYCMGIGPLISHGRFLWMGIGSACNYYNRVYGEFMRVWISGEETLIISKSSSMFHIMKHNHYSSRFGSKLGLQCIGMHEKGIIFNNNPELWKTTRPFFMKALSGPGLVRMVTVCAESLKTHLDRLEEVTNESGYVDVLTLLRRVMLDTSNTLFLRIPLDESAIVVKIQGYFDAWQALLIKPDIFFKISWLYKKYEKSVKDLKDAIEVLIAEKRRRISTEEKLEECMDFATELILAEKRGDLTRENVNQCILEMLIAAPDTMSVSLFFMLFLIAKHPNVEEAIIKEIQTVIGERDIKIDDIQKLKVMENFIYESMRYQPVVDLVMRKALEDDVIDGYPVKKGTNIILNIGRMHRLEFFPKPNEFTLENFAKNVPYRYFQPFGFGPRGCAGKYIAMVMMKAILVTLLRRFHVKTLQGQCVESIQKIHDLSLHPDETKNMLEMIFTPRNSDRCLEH

Q: For CNC[C@@H]1CC[C@@H](N)[C@@H](O[C@H]2[C@H](O)[C@@H](O[C@H]3OC[C@](C)(O)[C@H](NC)[C@H]3O)[C@H](N)C[C@@H]2N)O1, which “activity, negative = inhibition” value is on record?
A: 3.92% (inactive)

Q: For CCc1ccc(S(=O)(=O)O)cc1, which “activity, negative = inhibition” value is on record?
A: 6.34% (inactive)

Q: Which Potency does the source give for Cc1cc(-c2ccc(N=Nc3c(S(=O)(=O)O)cc4cc(S(=O)(=O)O)cc(N)c4c3O)c(C)c2)ccc1N=Nc1c(S(=O)(=O)O)cc2cc(S(=O)(=O)O)cc(N)c2c1O here?
A: 11.9 µM (active)

Q: With C#CCC(Cc1cnc2nc(N)nc(N)c2n1)c1ccc(C(=O)N[C@@H](CCC(=O)O)C(=O)O)cc1 (stereo partly drawn) as the compound, how does the “activity, negative = inhibition” value read?
A: -17.2% (inactive)

Q: For CO[C@H]1[C@@H](O)[C@H](N)[C@@H](O[C@H]2O[C@H]([C@H](C)N)CC[C@H]2N)[C@H](O)[C@@H]1N(C)C(=O)CN, which “activity, negative = inhibition” value is on record?
A: 10.3% (inactive)

Q: For CCCCC(O)c1ccccc1 (stereo not drawn), which “activity, negative = inhibition” value is on record?
A: 0.858% (inactive)

Q: For CN[C@H]1CCc2cc(OC)c(OC)c(OC)c2-c2ccc(OC)c(=O)cc21, which “activity, negative = inhibition” value is on record?
A: -6.8% (inactive)

Q: With O=C(OCc1ccccc1)c1cccnc1 as the compound, how does the “activity, negative = inhibition” value read?
A: -6.55% (inactive)

Q: With CC(=O)N[C@@H]1C(O[C@H]2O[C@H](C(=O)O)C(O)[C@H](O)[C@H]2O)[C@H](O)[C@@H](CO)O[C@H]1O[C@@H]1C(C(=O)O)O[C@@H](O[C@H]2[C@H](O)[C@@H](CO)OC(O)[C@@H]2NC(C)=O)[C@H](O)[C@H]1O (stereo partly drawn) as the compound, how does the “activity, negative = inhibition” value read?
A: -0.214% (inactive)

Q: Which “activity, negative = inhibition” value does the source give for O=C[C@H](O)[C@@H](O)[C@H](O[C@H]1O[C@H](CO)[C@@H](O[C@H]2O[C@H](CO)[C@@H](O)[C@H](O)[C@H]2O)[C@H](O)[C@H]1O)[C@H](O)CO here?
A: 31.3% (inactive)

Q: Which “activity, negative = inhibition” value does the source give for OCC(O)COc1ccc(Cl)cc1 (stereo not drawn) here?
A: 5.21% (inactive)

Q: For C=CCN1CCCC1CNC(=O)c1cc(S(N)(=O)=O)cc(OC)c1OC (stereo not drawn), which “activity, negative = inhibition” value is on record?
A: 4.73% (inactive)

Q: Which “activity, negative = inhibition” value does the source give for Nc1ccn(C[C@@H](CO)OCP(=O)(O)O)c(=O)n1 here?
A: 7.2% (inactive)

Q: Which “activity, negative = inhibition” value does the source give for CC(=O)[C@@]1(O)CC[C@H]2[C@@H]3C=C(Cl)C4=CC(=O)[C@@H]5C[C@@H]5[C@]4(C)[C@H]3CC[C@@]21C here?
A: 14.8% (inactive)

Q: For COC(=O)[C@@H](N)CS, which “activity, negative = inhibition” value is on record?
A: 5.88% (inactive)

Q: With CCCCCCCCCCCCCCCCCC(=O)OCCO as the compound, how does the “activity, negative = inhibition” value read?
A: -1.06% (inactive)

Q: Which “activity, negative = inhibition” value does the source give for C=C1c2c(Cl)ccc(O)c2C(O)=C2C(=O)[C@]3(O)C(O)=C(C(N)=O)C(=O)[C@@H](N(C)C)[C@@H]3[C@@H](O)[C@H]12 here?
A: -12.5% [at 32.5 µM] (inactive)

Q: For O=c1oc2cc(O)ccc2s1, which “activity, negative = inhibition” value is on record?
A: -13.8% (inactive)

Q: Which “activity, negative = inhibition” value does the source give for Nc1nc2[nH]cc(CCc3ccc(C(=O)N[C@@H](CCC(=O)O)C(=O)O)cc3)c2c(=O)[nH]1 here?
A: -8.39% (inactive)

Q: With CCN(CC)CCOC(=O)c1cccnc1 as the compound, how does the “activity, negative = inhibition” value read?
A: -1.26% (inactive)

Q: With C[N+](C)(CCCCCC[N+](C)(C)C1c2ccccc2-c2ccccc21)C1c2ccccc2-c2ccccc21 as the compound, how does the “activity, negative = inhibition” value read?
A: -3.11% (inactive)

Q: Which “activity, negative = inhibition” value does the source give for O=C1NCCN1c1ncc([N+](=O)[O-])s1 here?
A: 3.43% [at 32.5 µM] (inactive)

Q: With CCOc1ccc(N=C(C)Nc2ccc(OCC)cc2)cc1 as the compound, how does the “activity, negative = inhibition” value read?
A: 0.522% (inactive)

Q: Which “activity, negative = inhibition” value does the source give for CCCCCCCCCCCCCCCC(=O)OC[C@@H](COP(=O)([O-])OCC[N+](C)(C)C)OC(=O)CCCCCCCCCCCCCCC here?
A: 9.71% (inactive)

Q: Which “activity, negative = inhibition” value does the source give for C=CCCCCCCCCC(=O)OC here?
A: -13.8% (inactive)

Q: Which “activity, negative = inhibition” value does the source give for Cc1c(O)cc2c(c1C)O[C@](C)(CCC[C@H](C)CCC[C@H](C)CCCC(C)C)CC2 here?
A: 3.61% (inactive)

Q: Which “activity, negative = inhibition” value does the source give for c1ccc2c(CCC3CCNCC3)c[nH]c2c1 here?
A: -17% (inactive)

Q: For CC(=O)N(CC(C)C(=O)O)c1c(I)cc(I)c(N)c1I (stereo not drawn), which “activity, negative = inhibition” value is on record?
A: 3.96% [at 32.5 µM] (inactive)

Q: With COc1cc(S(C)=O)ccc1-c1nc2ncccc2[nH]1 (stereo not drawn) as the compound, how does the “activity, negative = inhibition” value read?
A: 18.7% (inactive)

Q: With CC(=O)N[C@@H](CC(=O)N[C@@H](CCC(=O)O)C(=O)O)C(=O)O as the compound, how does the “activity, negative = inhibition” value read?
A: 1.15% (inactive)

Q: With CO/N=C(\C(=O)N[C@@H]1C(=O)N2C(C(=O)O)=C(CSC(=O)c3ccco3)CS[C@H]12)c1csc(N)n1 as the compound, how does the “activity, negative = inhibition” value read?
A: 0.803% (inactive)

Q: With Cc1onc(-c2ccccc2)c1C(=O)N[C@@H]1C(=O)N2[C@@H]1SC(C)(C)[C@@H]2C(=O)O as the compound, how does the “activity, negative = inhibition” value read?
A: 0.183% (inactive)

Q: Which “activity, negative = inhibition” value does the source give for CCCc1ccc(C(=O)O)cc1 here?
A: 6.99% (inactive)

Q: With N[C@H](CC(=O)O)C(=O)O as the compound, how does the “activity, negative = inhibition” value read?
A: 6.99% (inactive)
